Rows were chosen to be rich in hits. Some 6.4% of all compounds tested hit in one or more screens of this group.
RORgamma inh: blocks mouse ROR gamma transcriptional activity. P51450. Drosophila S2 Gal4-RORgamma UAS-luciferase reporter, 20 h. Potency, µM (series often up to 53.6 µM), for the others: at the highest dose activity change, negative = inhibition, hits mostly inhibitors. actives 5.4% (n = 310,000); also: nearly all actives have a fitted effect of over 60% in size
Target sequence (P51450 whole entry, looked up, the tested form may be a part): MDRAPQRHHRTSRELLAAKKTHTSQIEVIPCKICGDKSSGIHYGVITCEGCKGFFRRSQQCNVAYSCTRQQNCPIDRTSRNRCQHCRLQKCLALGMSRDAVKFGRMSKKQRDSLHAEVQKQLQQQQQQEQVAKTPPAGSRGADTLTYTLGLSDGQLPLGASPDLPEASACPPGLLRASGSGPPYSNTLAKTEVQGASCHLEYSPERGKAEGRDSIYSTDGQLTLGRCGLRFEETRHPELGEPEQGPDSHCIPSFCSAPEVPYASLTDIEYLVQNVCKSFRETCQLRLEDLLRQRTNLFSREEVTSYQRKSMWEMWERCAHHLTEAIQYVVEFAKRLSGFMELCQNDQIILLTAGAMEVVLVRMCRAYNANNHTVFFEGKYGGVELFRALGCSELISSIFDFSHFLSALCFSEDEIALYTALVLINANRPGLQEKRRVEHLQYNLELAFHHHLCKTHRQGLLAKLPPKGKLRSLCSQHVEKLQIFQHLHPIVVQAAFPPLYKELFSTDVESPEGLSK
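Luciferase reporter read in Schneider cells carrying Gal4-RORγ (mouse) and UAS-Photinus luciferase; cells given compound 1 h before 700 uM copper sulfate induction, then incubated 20 h at ambient temperature.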
KinaseGlo FLuc: counter-screen: inhibitors of Kinase-Glo firefly luciferase; Q27757; Kinase-Glo luciferase, ATP luminescence, 8 min; Potency, µM (series often up to 38.3 µM), without a hit: at the top dose activity change, negative = inhibition, most hits filed as inhibitors; actives 0.28% (n = 200,000); AID 1379; also: nearly all actives have a fitted effect of over 60% in size
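Inhibition of Kinase-Glo luciferase light generation was assessed at 10 uM ATP in pH 7.2 imidazole buffer, with luminescence measured after eight minutes at ambient temperature.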
VP16 counter: counter-screen for ROR gamma inhibitors: Gal4-VP16 reporter; Drosophila S2 Gal4-VP16 UAS-luciferase, luminescence, 20 h; Potency, µM (top dose mostly 53.6 µM), inactives show at the highest dose activity, negative = inhibition, most hits filed as inhibitors; AID 2546; actives 3.5% (n = 310,000);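 also: Gal4-VP16 expression switched on by copper sulfate through the metallothionein promoter; nearly all actives have a fitted effect of over 50% in size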
The depositor's hits bear a star; ? = inconclusive; . = no result given; [ ] = dose if it differs, or a comment. Calls follow the shape of the dose curve; as a rule, active = well fitted curve in the direction sought with a large enough effect; inconclusive = small, poorly fitted or top-dose-only effect, or another doubt; inactive = no such curve, though single readings can be large; an effect the other way counts as inactive or inconclusive. % is scaled to controls: 0 for no effect and ±100 for the full control effect; potency is read from the fitted curve at half-maximal effect.

SMILES | RORgamma inh | KinaseGlo FLuc | VP16 counter
CC(C)(C)c1ccc(C(=O)NC(=S)Nc2ccc(N3CCOCC3)cc2)cc1 | 4.5µM* | -3% | 7.1µM*
Cc1ccc2nc(NC(=O)c3ccc(N4C(=O)CCC4=O)cc3)sc2c1 | 3% | -1% | -3%
CCCCc1n[nH]c(=S)n1Cc1ccc(Cl)cc1 | 4µM* | 0% | 7.1µM*
O=C1c2ccccc2CC[C@H]1CNCCc1ccc(O)cc1 | 14µM* | 0% | 11µM*
Cc1ccc(CNC(=O)CN(C)S(=O)(=O)c2ccc3c(c2)n(C)c(=O)c(=O)n3C)cc1 | 3% | . | 5%
COCC(=O)C(C(=O)OC)[C@H](CCc1ccccc1)NC(=O)OC (stereo not given in full) | 5% | -2% | 0%
COC(=O)c1cn(C(=O)c2cccc(C)c2)c2ccccc12 | -29% | -1% | -11%
CC(Sc1nnc(COc2ccc(Cl)cc2)n1-c1ccccc1)C(=O)O (stereo not given) | 25% | . | -4%
COC(=O)c1ccc(NC(=S)NCCc2cccc(C)c2)cc1 | 1.3µM* | 1% | 1.3µM*
C=CCNC(=S)N1CCN(c2ccccc2Cl)CC1 | -24% | . | 8%
Cc1cccc(OC(C)C(=O)N2CCCN(C)CC2)c1C (stereo not given) | -13% | . | -4%
COC(=O)[C@@]1(Cc2ccccc2)[C@H]2c3cc(C(=O)N4CCCC4)n(CCO)c3C[C@H]2CN1C(=O)c1ccccc1 | -4% | -3% | 7%
CCN(CC)S(=O)(=O)c1ccc(OC)c(NC(=O)CSc2cc(C)ccc2C)c1 | ? | -2% | -19%
Cc1nn(C)c(Oc2ccccc2)c1CCNS(=O)(=O)c1ccccc1 | -17% | 2% | 2%
Cc1ccccc1-n1c(-c2csc(C)c2C)n[nH]c1=S | 2.8µM* | -6% | 6.3µM*
O=C(CN1CCOCC1)NNC(=S)Nc1ccc(Cl)cc1 | -34% | -1% | 4%
CC(OC(=O)C1CCN(S(=O)(=O)c2ccc(Cl)cc2)CC1)C(=O)NC1CCCCC1C (stereo not given) | 42% | . | 2%
CC(C)CC(c1nnnn1Cc1cccs1)N1CCN(c2nc3ccccc3s2)CC1 (stereo not given) | 10µM* | 3% | 0%
COc1cccc(C(=O)Nc2sc(C(C)C)cc2C(N)=O)c1OC | 34% | . | -7%
CC1C=CCC2C(=O)N(c3cc(Cl)ccc3O)C(=O)C12 (stereo not given) | 12% | . | 3%
CC(C)=CCC/C(C)=C/CC/C(C)=C/CSCC(=O)O | ? | 1% | ?
C[N+]1(C)C2CCC1CC(OC(=O)C(O)c1ccccc1)C2 (stereo not given) | -21% | -1% | -1%
Cc1c(C(=O)Nc2nccs2)sc2nc(-c3cccs3)cc(C(F)(F)F)c12 | 0.79µM* | -2% | 3.2µM*
CCOc1ccc(CNC(=S)Nc2ccccc2)cc1Cl | 5.6µM* | . | 5.6µM*
Cc1cc(NC(=O)COC(=O)CCNS(=O)(=O)c2c(Cl)cccc2Cl)no1 | 15% | 7% | 8%
SMILES | RORgamma inh | KinaseGlo FLuc | VP16 counter
CN(C)Cc1nsc(N(C)C)n1 | . | -2%[7.66 µM] | .
CC1CCN(c2ccc(C(=O)NCc3ccco3)cc2[N+](=O)[O-])CC1 | -10% | -3% | 0%
O=c1[nH]c(N/N=C/c2cc3c(cc2[N+](=O)[O-])OCO3)nc2ccccc12 | -19% | . | 25%
S=c1[nH]nc(-c2cccc3ccccc23)n1-c1cccnc1 | -43% | . | -2%
CCOc1ccc2c(c1)c(N=NC(=N)N)c(O)n2C | -5% | -2% | 1%
CCOC(=O)C1Oc2ccccc2C(c2cccc3ccccc23)=C1C(=O)OC (stereo not given) | 7% | 4%[39.9 µM] | 8%
COc1ccc(/C=N/NC(=O)C(O)(c2ccccc2)c2ccccc2)cc1OC | -3% | 1% | 0%
Clc1cccc(-c2nc(-c3ccccn3)no2)c1 | 5µM* | ? | 8.9µM*
Cc1ccc(NC(=O)c2cc3nc(C)cc(C)n3n2)cc1 | 6.3µM* | -4% | 10µM*
COC(=O)C1=CN(c2cccc(Cl)c2)C=C(C(=O)OC)C1c1cccc(OC)c1 | 10% | . | 1%
S=C(N/N=C/c1ccccc1Cl)Nc1cccc(Cl)c1Cl | 0.4µM* | . | 11µM*
CCc1c(C(=O)NNC(=S)NC2CCCCC2)csc1C | 1.1µM* | 1% | ?
Cc1ccc(-n2c(-c3cnccn3)n[nH]c2=S)cc1 | ? | -1% | -8%
CC#CCN1c2ccccc2[C@]23C[C@@H](C(=O)OC)N(S(=O)(=O)CCCC)C2=NC(C(=O)OC)=C(C(=O)OC)[C@H]13 | . | 2%[7.66 µM] | .
COc1ccc(-c2n[nH]c(=S)n2-c2ccccc2C)cc1OC | 11µM* | . | ?
O=C1c2cccc3c([N+](=O)[O-])ccc(c23)C(=O)N1c1ccc(Cl)cn1 | ? | -5% | 7.9µM*
Cc1cc(NC(=O)CSc2nc3ccccc3c(=O)n2Cc2ccc(F)cc2)no1 | ? | -1% | -18%
COc1ccccc1Nc1nc(N)nc(CN2CC(C)CC(C)C2)n1 (stereo not given) | 8.9µM* | -2% | -1%[10 µM]
O=C(N/N=C/c1cc(Br)ccc1O)C(c1ccncc1)N1CCOCC1 (stereo not given) | 5µM* | 5% | 16µM*
CC(=O)c1ccc(NC(=O)CCn2c(=S)oc3ccccc32)cc1 | -2% | . | -1%
Cn1cccc1CNCc1ccccc1Cl | 0% | -1% | 0%
COC(=O)NC(c1ccccc1)c1c[nH]c2ccccc12 (stereo not given) | 10% | 1% | 4%
CC(=C\c1ccccc1)/C=C1/SC(=S)N(CCCC(=O)O)C1=O | ? | . | 0.63µM*
CN(C)CCNC(=O)c1cc2sc3ccccc3c2s1 | -22% | 0% | -5%
COc1ccc(-c2nnc(NC(=O)c3ccccc3[N+](=O)[O-])s2)c(OC)c1 | ? | . | -19%
SMILES | RORgamma inh | KinaseGlo FLuc | VP16 counter
COc1ccc(OCC(=O)N/N=C2/C=C(C)CC2)cc1 | -39% | -4% | 8%
O=C(Nc1ccc([N+](=O)[O-])cc1)c1cc(-c2ccccn2)nc2c(Cl)cccc12 | 16% | -1% | -4%
CCNC(=S)N1CCC(c2nc3ccccc3s2)CC1 | 33% | -1% | 12%
CC(=O)O[C@@]1(C(C)=O)CCC2C3C=C(Cl)C4=CC(=O)CC[C@]4(C)C3CC[C@]21C (stereo not given in full) | -1% | -3% | -1%
Nc1nc(Nc2ccc(Cl)cc2)nc2ccccc12 | -38% | 14µM* | ?
CCc1ccccc1NC(=O)CN(C1CCCCC1)S(C)(=O)=O | -13% | . | -1%
NCC1OC(n2cnc3c(=O)[nH]c(N)nc32)C(O)C1O (stereo not given) | 0% | -1% | 5%
CCOCCCNC(=O)/C(C#N)=C/c1cc(OC)c(O)c([N+](=O)[O-])c1 | -41% | 1% | -15%
CC(=O)c1cn(CCOc2ccccc2C)c2ccccc12 | ? | . | 4.5µM*
O=c1c(-c2nn[nH]n2)coc2ccc(Cl)cc12 | -1% | 1% | -4%[10 µM]
COc1ccccc1NC(=O)C1=C(C)NC(=O)NC1c1cc(C)cs1 (stereo not given) | 15% | -1% | 6%
CC(=O)c1cc(NC(=O)c2cccc(C(F)(F)F)c2)c(=O)oc1/C=C/N(C)C | 13% | -5% | 3%
O=C(Nc1ccc(Cl)cc1)Nc1ccc(N2CCOCC2)cc1 | 21% | 4% | 9%
Cc1nc2ccccc2n1CC(O)Cn1c(C(F)(F)F)nc2ccccc21 (stereo not given) | 29% | -1% | 0%
CC(NC(=O)CCNS(=O)(=O)c1ccc2c(c1)oc(=O)n2C)c1ccccc1 (stereo not given) | -12% | . | -1%

Source: PubChem BioAssay
